# T1: GGA1 1-157 VHS (domain begin residue: 1, domain end residue: 157), Q9UJY5
# T1 chain: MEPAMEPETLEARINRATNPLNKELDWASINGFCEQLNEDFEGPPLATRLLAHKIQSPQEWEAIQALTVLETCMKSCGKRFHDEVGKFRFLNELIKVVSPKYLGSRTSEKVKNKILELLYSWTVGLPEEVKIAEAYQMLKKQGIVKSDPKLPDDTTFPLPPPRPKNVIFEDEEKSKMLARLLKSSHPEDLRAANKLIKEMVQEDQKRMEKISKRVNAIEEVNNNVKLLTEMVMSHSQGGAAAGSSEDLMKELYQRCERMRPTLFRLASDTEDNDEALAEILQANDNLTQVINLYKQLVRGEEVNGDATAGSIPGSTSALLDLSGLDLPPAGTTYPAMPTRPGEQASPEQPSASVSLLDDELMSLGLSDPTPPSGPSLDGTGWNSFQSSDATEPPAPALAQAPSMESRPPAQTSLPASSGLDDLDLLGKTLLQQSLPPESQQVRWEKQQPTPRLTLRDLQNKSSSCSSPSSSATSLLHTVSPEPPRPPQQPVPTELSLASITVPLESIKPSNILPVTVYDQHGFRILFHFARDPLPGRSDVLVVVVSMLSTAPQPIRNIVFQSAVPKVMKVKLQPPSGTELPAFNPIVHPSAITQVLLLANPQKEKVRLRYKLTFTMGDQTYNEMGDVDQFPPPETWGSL
# T2: GIGYF1 448-540 GYF (domain begin residue: 448, domain end residue: 540), O75420
# T2 chain: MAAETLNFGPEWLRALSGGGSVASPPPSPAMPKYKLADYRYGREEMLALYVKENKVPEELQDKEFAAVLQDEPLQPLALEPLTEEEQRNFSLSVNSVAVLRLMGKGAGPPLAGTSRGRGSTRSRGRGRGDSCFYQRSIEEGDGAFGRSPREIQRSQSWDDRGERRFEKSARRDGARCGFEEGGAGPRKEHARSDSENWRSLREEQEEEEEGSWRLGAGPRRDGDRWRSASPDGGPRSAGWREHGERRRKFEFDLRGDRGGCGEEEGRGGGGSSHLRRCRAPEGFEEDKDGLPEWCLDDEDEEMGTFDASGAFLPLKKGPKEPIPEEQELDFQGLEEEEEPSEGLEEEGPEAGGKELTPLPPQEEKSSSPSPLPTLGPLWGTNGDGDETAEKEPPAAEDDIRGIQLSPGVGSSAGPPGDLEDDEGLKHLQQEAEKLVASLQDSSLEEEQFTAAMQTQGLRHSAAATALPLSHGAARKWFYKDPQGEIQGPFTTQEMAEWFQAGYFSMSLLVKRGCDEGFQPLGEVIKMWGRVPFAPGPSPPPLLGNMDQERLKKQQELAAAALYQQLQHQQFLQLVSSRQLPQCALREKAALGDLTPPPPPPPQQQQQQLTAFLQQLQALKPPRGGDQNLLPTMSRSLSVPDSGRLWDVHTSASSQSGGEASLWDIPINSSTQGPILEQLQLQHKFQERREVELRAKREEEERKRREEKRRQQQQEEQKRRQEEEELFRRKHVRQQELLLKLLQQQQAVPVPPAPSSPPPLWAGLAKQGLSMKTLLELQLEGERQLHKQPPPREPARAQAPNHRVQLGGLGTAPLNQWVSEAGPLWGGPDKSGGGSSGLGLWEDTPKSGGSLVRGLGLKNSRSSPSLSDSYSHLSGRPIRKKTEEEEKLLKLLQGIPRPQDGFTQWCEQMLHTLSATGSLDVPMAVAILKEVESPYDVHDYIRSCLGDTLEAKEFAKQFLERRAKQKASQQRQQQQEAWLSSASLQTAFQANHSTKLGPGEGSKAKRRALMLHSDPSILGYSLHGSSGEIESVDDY
# T3: GIGYF2 507-602 GYF (domain begin residue: 507, domain end residue: 602), Q6Y7W6
# T3 chain: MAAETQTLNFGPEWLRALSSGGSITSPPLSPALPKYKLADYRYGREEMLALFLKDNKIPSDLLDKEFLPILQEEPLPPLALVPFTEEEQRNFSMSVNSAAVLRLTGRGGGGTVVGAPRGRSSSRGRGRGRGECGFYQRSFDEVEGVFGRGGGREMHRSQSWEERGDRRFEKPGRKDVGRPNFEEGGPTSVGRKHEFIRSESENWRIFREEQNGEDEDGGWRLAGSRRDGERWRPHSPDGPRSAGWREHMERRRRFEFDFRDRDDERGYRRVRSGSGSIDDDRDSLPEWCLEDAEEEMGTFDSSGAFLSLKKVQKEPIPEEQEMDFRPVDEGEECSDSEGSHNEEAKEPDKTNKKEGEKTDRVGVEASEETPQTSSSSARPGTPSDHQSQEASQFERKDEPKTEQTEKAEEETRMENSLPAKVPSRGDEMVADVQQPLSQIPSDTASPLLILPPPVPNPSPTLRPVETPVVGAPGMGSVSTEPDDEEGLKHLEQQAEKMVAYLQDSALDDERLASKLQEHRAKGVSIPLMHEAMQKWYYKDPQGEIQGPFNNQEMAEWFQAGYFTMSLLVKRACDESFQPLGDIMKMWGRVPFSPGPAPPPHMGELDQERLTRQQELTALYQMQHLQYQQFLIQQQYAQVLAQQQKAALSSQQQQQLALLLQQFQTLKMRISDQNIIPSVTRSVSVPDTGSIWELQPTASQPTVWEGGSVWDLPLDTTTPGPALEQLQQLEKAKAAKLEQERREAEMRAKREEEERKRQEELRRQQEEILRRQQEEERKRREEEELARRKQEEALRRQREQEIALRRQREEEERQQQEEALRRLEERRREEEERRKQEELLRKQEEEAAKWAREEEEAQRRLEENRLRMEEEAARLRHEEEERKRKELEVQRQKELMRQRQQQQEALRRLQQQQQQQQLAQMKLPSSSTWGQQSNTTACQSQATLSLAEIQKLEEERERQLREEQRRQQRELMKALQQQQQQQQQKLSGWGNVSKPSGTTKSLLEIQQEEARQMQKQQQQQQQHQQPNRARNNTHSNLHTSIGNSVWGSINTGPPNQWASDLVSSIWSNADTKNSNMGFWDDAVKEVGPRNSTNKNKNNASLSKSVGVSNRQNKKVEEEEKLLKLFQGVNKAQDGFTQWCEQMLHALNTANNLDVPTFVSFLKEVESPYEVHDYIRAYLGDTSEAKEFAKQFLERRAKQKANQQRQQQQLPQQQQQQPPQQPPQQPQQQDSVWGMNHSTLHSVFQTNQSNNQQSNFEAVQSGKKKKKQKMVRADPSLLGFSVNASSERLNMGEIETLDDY
# T4: FRS3 12-117 IRS (domain begin residue: 12, domain end residue: 117), O43559
# T4 chain: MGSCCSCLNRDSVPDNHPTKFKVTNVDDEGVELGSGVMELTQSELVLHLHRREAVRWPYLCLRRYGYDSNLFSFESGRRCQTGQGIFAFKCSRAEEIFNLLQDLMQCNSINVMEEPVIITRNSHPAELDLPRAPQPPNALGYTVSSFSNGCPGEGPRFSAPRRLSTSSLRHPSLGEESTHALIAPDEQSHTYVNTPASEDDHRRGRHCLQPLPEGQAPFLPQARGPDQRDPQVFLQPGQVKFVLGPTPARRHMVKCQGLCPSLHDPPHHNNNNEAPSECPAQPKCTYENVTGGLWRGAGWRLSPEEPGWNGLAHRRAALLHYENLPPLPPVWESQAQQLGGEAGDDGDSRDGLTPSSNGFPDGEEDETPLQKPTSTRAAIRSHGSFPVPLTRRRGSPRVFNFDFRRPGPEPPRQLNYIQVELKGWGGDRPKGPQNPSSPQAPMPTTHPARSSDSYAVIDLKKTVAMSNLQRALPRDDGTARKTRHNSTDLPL
# T5: SPRED2 1-124 WH1 (domain begin residue: 1, domain end residue: 124), Q7Z698
# T5 chain: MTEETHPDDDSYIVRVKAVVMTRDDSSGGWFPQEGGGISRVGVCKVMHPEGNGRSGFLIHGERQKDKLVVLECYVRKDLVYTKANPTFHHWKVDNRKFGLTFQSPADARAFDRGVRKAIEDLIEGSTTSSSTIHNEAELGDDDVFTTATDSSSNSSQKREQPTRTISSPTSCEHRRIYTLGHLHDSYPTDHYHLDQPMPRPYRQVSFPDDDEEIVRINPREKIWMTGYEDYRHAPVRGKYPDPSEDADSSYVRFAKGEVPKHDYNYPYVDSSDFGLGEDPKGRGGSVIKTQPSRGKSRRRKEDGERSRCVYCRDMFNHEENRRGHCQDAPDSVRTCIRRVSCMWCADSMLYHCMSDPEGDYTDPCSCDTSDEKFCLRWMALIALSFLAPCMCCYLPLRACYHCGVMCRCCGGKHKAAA
# T6: GNA14 2-355 G-alpha (domain begin residue: 2, domain end residue: 355), O95837
# T6 chain: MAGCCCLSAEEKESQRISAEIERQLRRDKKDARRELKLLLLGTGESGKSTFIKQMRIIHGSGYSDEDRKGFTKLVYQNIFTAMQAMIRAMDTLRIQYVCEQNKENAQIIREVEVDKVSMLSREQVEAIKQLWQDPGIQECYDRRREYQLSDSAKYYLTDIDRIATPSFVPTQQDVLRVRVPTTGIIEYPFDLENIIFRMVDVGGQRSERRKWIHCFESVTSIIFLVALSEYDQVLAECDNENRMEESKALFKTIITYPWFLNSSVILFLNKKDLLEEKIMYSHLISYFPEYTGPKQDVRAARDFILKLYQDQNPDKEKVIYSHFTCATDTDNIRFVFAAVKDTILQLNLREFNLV
# Columns and labels:
# Experiment in all cases: phage ELISA signal ratio (GST-PRM binding over GST background); higher = stronger binding of peptide-phage to the PRM
# [1] = target: T1, GGA1 1-157 VHS (domain begin residue: …
# In short: (§1)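 Five rounds of selection were carried out against human peptide recognition domains fused to the C-terminus of glutathione S-transferase (GST) and expressed in 96-well plates. The M13 phage library presented randomized hexadecapeptides, cysteine-free and glycine-flanked, on the gene-8 major coat protein. For each value, the phage ELISA signal on the GST-domain fusion was divided by the signal on GST alone.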
# [2] = target: GGA3 1-153 VHS (domain begin residue: 1, domain end residue: 153)
# In short: as §1
# [3] = target: GGA3 579-723 Alpha_adaptinC2 (domain begin residue: 579, domain end residue: 723)
# In short: as §1
# [4] = target: T2, GIGYF1 448-540 GYF (domain begin …
# In short: as §1
# [5] = target: T3, GIGYF2 507-602 GYF (domain begin …
# In short: as §1
# [6] = target: T4, FRS3 12-117 IRS (domain begin residue: …
# In short: as §1
# [7] = target: T5, SPRED2 1-124 WH1 (domain begin residue: …
# In short: as §1
# [8] = target: T6, GNA14 2-355 G-alpha (domain begin …
# In short: as §1
binder,measurement,setting,value
WDIDMWDLQEWMMIQS,phage ELISA signal ratio,[1],13.9
EMDVEMWFPHFMNHSF,phage ELISA signal ratio,[2],34.5
SFTWDSFESYVEPWKY,phage ELISA signal ratio,[3],9.04
GEMDDPMMHFSWVAMW,phage ELISA signal ratio,[1],12.6
TIDTPPGFPTSQHEGM,phage ELISA signal ratio,[4],16.8
TPPGYTMLMKEHSARH,phage ELISA signal ratio,[5],20.5
VWQVPEWQTVQLEYMK,phage ELISA signal ratio,[6],17.9
QAWDWGIYIDDWAQPL,phage ELISA signal ratio,[2],10.6
VDEWSVMKYPVEQKWV,phage ELISA signal ratio,[2],21.6
DTWMWGGYVSHTVQPY,phage ELISA signal ratio,[3],23.1
SQWMWIVHEPVKNLPK,phage ELISA signal ratio,[6],3.36
DWSQWQTAAMEEMITW,phage ELISA signal ratio,[3],18.5
HVEQWWTTESWPNWYT,phage ELISA signal ratio,[2],15.3
SRWVQIMHNGEETDSY,phage ELISA signal ratio,[6],16.9
PDTELIDVHQWRTSQW,phage ELISA signal ratio,[2],22.1
IQWNDMDFENLSGWWG,phage ELISA signal ratio,[3],4.03
IENSQPWITEYGAWEV,phage ELISA signal ratio,[3],6.07
SAPPGYQTGLLMAEYR,phage ELISA signal ratio,[4],7.85
same,phage ELISA signal ratio,[7],3.46
WHGQEADDVQMLWHWS,phage ELISA signal ratio,[2],5.39
GEQMMWVDWGQWHWYE,phage ELISA signal ratio,[3],26
WEDWMEDWRQWEEPRK,phage ELISA signal ratio,[3],31.4
SDVPPWWYHEPITGPM,phage ELISA signal ratio,[2],17.8
DHWGPPGLTWHVMERA,phage ELISA signal ratio,[4],10.1
AWGKYQSWEPQEWPAT,phage ELISA signal ratio,[3],13.4
WGHYEEDQMFVFMDHE,phage ELISA signal ratio,[1],19.8
GPPGFHQHADVMRYEM,phage ELISA signal ratio,[4],20.9
NYPNHPPGYEKWFQTM,phage ELISA signal ratio,[5],26.6
DGDVQKWGPYYSFTQQ,phage ELISA signal ratio,[8],28.9

# Source: the supplement of paper PMC7724964
